High-throughput results as filed in PubChem.
Methyltransferases – Primary Screen for Target Class Profiling of Small Molecule Inhibitors of Methyltransferases | purified enzyme, MTase-Glo SAH luminescence; active compounds read low | calls only at 40 µM | actives 3.9% (n = 25,000); call rule not given here
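Each enzyme was assayed with SAM and its substrate. SAH formation detected by MTase-Glo luminescence; single-point 40 uM screen[…].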
MTase-Glo ctr – inhibits MTase-Glo coupling enzymes without methyltransferase; shares compounds with Methyltransferases; MTase-Glo coupled enzymes, SAH conversion luminescence, no MTase; Potency, µM (doses to about 57.3 µM), without a hit: top-dose activity change, negative = inhibition, hits mostly inhibitors; actives 6% (n = 180); active = well fitted inhibition curve with a large enough effect; also: potency is read from the fitted curve at half-maximal effect
The depositor's hits bear a star; [ ] = another dose, or the depositor's remark. The sample as a whole holds a higher share of hits than the screen did. % is scaled to controls: 0 for no effect and ±100 for the full control effect.

Results for CCCC[S+](=O)([O-])N1CC(=O)N(CCCc2ccccc2)CC(O)C1 (stereo not drawn) ?
Methyltransferases: inactive

How did CC(=O)OC1CC2(C)C(CCC(C)C23Cc2c(O)cc4c(c2O3)CNC4=O)C(C)(C)C1O (stereo not drawn) do in these assays?
Methyltransferases: inactive

What do the screens show for `COCCNC(=O)c1ccc(OC2CCN(Cc3ccc(OC)cc3F)CC2)c(Cl)c1`?
Methyltransferases: inactive

Results for CCc1cccc(CC)c1NC(=O)c1nn(C)c2c1CCc1cnc(Nc3ccc(C(=O)NC4CCN(C)CC4)cc3OC(F)(F)F)nc1-2 ?
Methyltransferases: inactive

How did C=C[C@H]1[C@H](O[C@@H]2O[C@H](CO)[C@@H](O)[C@H](O)[C@H]2O)OC=C(C(=O)OC)[C@H]1C[C@@H]1N[C@H](C(=O)O)Cc2c1[nH]c1ccccc21 do in these assays?
Methyltransferases: inactive

What do the screens show for `CCn1c(=O)n(CC)c2cc(S(=O)(=O)N3CCN(c4cc(Cl)ccc4C)CC3)ccc21`?
Methyltransferases: inactive

How did O=C(c1ccc(C(F)(F)F)cc1)N1CCCC(C(=O)N2CCC(c3nc4ccncc4[nH]3)CC2)C1 (stereo not drawn) do in these assays?
Methyltransferases: active; MTase-Glo ctr: 2%

What do the screens show for `COc1ccccc1CNC(=O)C[C@@H]1c2nc(-c3cccnc3)sc2C[C@@H]2[C@](C)(CO)[C@H](O)CC[C@]21C`?
Methyltransferases: inactive

How did Cc1ccc(Cn2c(=O)c3ccccc3n3c(CCC(=O)N4CCN(c5ncccn5)CC4)nnc23)cc1 do in these assays?
Methyltransferases: inactive

What do the screens show for `COc1cccc(CN2C(=O)c3cc(C(C)(C)C)nn3CC2(C)C(=O)NC2CCCCCC2)c1` (stereo not drawn)?
Methyltransferases: inactive

What do the screens show for `CCC1(C(=O)NC2CCCCC2)CCCCC(=O)N1` (stereo not drawn)?
Methyltransferases: inactive

How did COc1ccccc1CCNC(=O)CCn1ccc2cc(S(=O)(=O)N3CCC(C)CC3)ccc21 do in these assays?
Methyltransferases: inactive

Results for CCNC(=O)N1CCOc2ccc(CN3CCOCC3)cc2C1 ?
Methyltransferases: inactive

How did CC(C)C1c2cccn2CCN1C(=O)Nc1ccccc1C(F)(F)F (stereo not drawn) do in these assays?
Methyltransferases: inactive

What do the screens show for `CCOC(=O)c1cc2n(n1)CC(C)(C(=O)NC1CCCC1)N(c1cc(C)ccc1C)C2=O` (stereo not drawn)?
Methyltransferases: inactive

What do the screens show for `COC(=O)C1=CO[C@@H](O[C@@H]2O[C@H](CO)[C@@H](O)[C@H](O)[C@H]2O)[C@@H]2[C@@H](C)[C@@H](O)C(O)[C@H]12` (stereo partly drawn)?
Methyltransferases: inactive

What do the screens show for `O=C(NCCCN1CCC2(CC1)OCc1ccccc12)[C@H]1CCCN1Cc1ccccc1`?
Methyltransferases: inactive

What do the screens show for `O=C(NCc1cccc(F)c1)c1nc2c(o1)CCN(CC1CCCC1)CC2`?
Methyltransferases: active; MTase-Glo ctr: -2%[85.7 µM]

Results for CCc1cc2c(cc3n2CC(C)(C(=O)NC2CCCCCC2)N(CCCN2CCCC2)C3=O)s1 (stereo not drawn) ?
Methyltransferases: inactive

Results for Cn1cc(CN2CCCC(COc3ccccc3C(=O)N3CCCCC3)C2)c2ccccc21 (stereo not drawn) ?
Methyltransferases: active; MTase-Glo ctr: -2%

Results for CCn1nc(C)cc1S(=O)(=O)N[C@H]1[C@H]2CCO[C@H]2[C@@H]1N1CCCCC1 ?
Methyltransferases: inactive

Results for CN[C@@H](C)C(=O)N[C@H]1CN(C(=O)CC(C)C)CC[C@H]2CC[C@@H](C(=O)NC(c3ccccc3)c3ccccc3)N2C1=O ?
Methyltransferases: inactive

What do the screens show for `CC1CCCC(NC(=O)C2(C)Cn3c(cc4sccc43)C(=O)N2Cc2ccccc2F)C1C` (stereo not drawn)?
Methyltransferases: inactive

Results for O=C(Nc1ccc2c(N3CCCCC3)ncnc2c1)c1ccccc1C(F)(F)F ?
Methyltransferases: active; MTase-Glo ctr: 1.7µM*

What do the screens show for `C[C@@H](OC(=O)/C=C/c1ccc(O)cc1)C1=C[C@]2(C=C[C@@H]3C(C(=O)O)=CO[C@@H](O[C@@H]4O[C@H](CO[C@@H]5O[C@H](CO)[C@@H](O)[C@H](O)[C@H]5O)[C@@H](O)[C@H](O)[C@H]4O)[C@@H]32)OC1=O`?
Methyltransferases: inactive

How did CCCCN1C(=O)c2cc(C(=O)N3CCN(c4ccc(F)cc4)CC3)nn2CC1(C)C(=O)NC1CCCC1 (stereo not drawn) do in these assays?
Methyltransferases: inactive

Results for COc1cccc(CN2CCCC3(CCN(c4cc(C)nc(N)n4)C3)C2)c1OC (stereo not drawn) ?
Methyltransferases: active; MTase-Glo ctr: -1%

Results for COc1ccc(CN2C[C@@H](CO)[C@H](c3ccncc3)C2)c(OC)c1 ?
Methyltransferases: active; MTase-Glo ctr: 4%

What do the screens show for `COc1cccc([C@@H]2CN(C(=O)c3oc(C)nc3C)C[C@H]2C(=O)O)c1OC`?
Methyltransferases: inactive

How did O=C(/C=C/c1ccc(O)c(O)c1)OC[C@H]1O[C@@H](OC2CCCCC2O)[C@H](O)[C@@H](O)[C@@H]1O (stereo partly drawn) do in these assays?
Methyltransferases: inactive

How did CC(=O)NC1CC2(CCN(Cc3ccc(O)cc3)CC2)c2ccccc21 (stereo not drawn) do in these assays?
Methyltransferases: active; MTase-Glo ctr: 2%

Results for CS(=O)(=O)N1CCc2ccc(C(=O)NCc3ccc(OC(F)(F)F)cc3)cc21 ?
Methyltransferases: inactive

Results for O=C(NCc1cccnc1)c1ccc2c(=O)nc3c(-c4ccc(F)cc4)n[nH]n3c2c1 ?
Methyltransferases: inactive

Results for COc1ccc(NS(=O)(=O)c2cc3c(cc2Cl)n(C)c(=O)n3C)c(OC)c1 ?
Methyltransferases: inactive

How did Cc1csc(CN(C)C(=O)CC(c2ccccc2)c2ccc3c(c2)OCO3)n1 (stereo not drawn) do in these assays?
Methyltransferases: inactive

Results for COc1ncccc1-c1nccn2c(C3CN(Cc4ccccc4O)C3)ncc12 ?
Methyltransferases: active; MTase-Glo ctr: 2%[85.7 µM]

What do the screens show for `Cc1cnc(CCNC(=O)Nc2ccc3c(c2)OCCO3)n1C1CCC1`?
Methyltransferases: active; MTase-Glo ctr: -4%

Results for CC(C)(C)NC(=O)Nc1cccc(Nc2ncc(F)c(NC(C)(C)CO)n2)c1 ?
Methyltransferases: inactive

Results for O=S(=O)(c1cccc(F)c1)N1CC[C@@H]2COCCN(Cc3ccccc3)[C@@H]2C1 ?
Methyltransferases: inactive

What do the screens show for `COCCNc1cc(-c2noc([C@@H]3CCCN3CC(C)C)n2)ccn1`?
Methyltransferases: active; MTase-Glo ctr: -3%[85.7 µM]

Results for COc1ccc(C(=O)Cn2nc3n(C)c(=O)c4ccc(C(=O)NC5CCCCC5)cc4n3c2=O)cc1 ?
Methyltransferases: inactive

What do the screens show for `CN1CCCN(CC(=O)N2CCCC(c3ccc(C(=O)O)cc3)C2)CC1` (stereo not drawn)?
Methyltransferases: inactive

How did COC(=O)c1ncn2c1C(=O)N(CCCc1ccccc1)C(C)(C(=O)NC1CCCCCC1)C2 (stereo not drawn) do in these assays?
Methyltransferases: inactive

Results for CC1CCC2C(C)(C)CC(C)(CO)C2(O)C1C(=O)O (stereo not drawn) ?
Methyltransferases: inactive

Results for COCC(=O)N(C)Cc1ccc(F)cc1 ?
Methyltransferases: inactive

What do the screens show for `C=C1C(=O)O[C@@H]2[C@H]1[C@H](O)C[C@]1(C)[C@@H](O)CC=C(C)[C@@H]21`?
Methyltransferases: inactive

How did COc1cccc(C(=O)Cn2nc3n(C(C)C)c(=O)c4ccc(C(=O)NC(C)C)cc4n3c2=O)c1 do in these assays?
Methyltransferases: inactive
